Screen size: about 300,000 compounds; about 37,000 (12%) were called active. Many of the other results were omitted from the sample, so actives are more common in it than they were. Values without a mark were called inactive. No stated cut-off is given here; in the data, active means max response mostly above about 13% (no sharp cut-off); inactive means mostly below about 14%.
Test: Cycloheximide Counterscreen for Small Molecule Inhibitors of Shiga Toxin; further: read at 38.3 µM for the half of the compounds with a filed dose; 0% is about no effect
Conditions: cell reporter, cycloheximide protein synthesis inhibition counterscreen; hits give high values

Row | SMILES | max response
1 | CCOC(OCC)c1ccc(/C=C\c2nccc(N)n2)cc1 | 38.5% (active)
2 | Cc1ccc(-c2csc(NC(=O)Cc3cccs3)n2)cc1C | 12.4%
3 | Cn1c(N)c(C(=O)COC(=O)c2cnc(Cl)c(Cl)c2)c(=O)n(C)c1=O | -2.82%
4 | CC(=O)Nc1nc(N(C)C)nc(N(C)C)n1 | 26.5% (active)
5 | O=S(=O)(NC1CC1)c1ccc(Cl)cc1 | -3.78%
6 | Cc1nc(SCc2ccc(F)cc2)c([N+](=O)[O-])[nH]1 | 12.6% (active)
7 | NC1=NN(c2cccc(C(=O)O)c2)C(=O)C1 | 131% (active)
8 | Nc1nonc1-n1nnc(C(=O)N/N=C/c2ccc(Cl)cc2)c1-c1ccc2c(c1)OCO2 | -1.92%
9 | CCOC(=O)/C(=N\Nc1ccccc1Cl)N(C)C1CCS(=O)(=O)C1 (centres undefined) | -5.92%
10 | CC(C)(C)c1ccc(OC2=CS(=O)(=O)c3ccccc32)cc1 | 81.1% (active)
11 | CC1CCCN(S(=O)(=O)c2ccc(N(C(=O)c3cnccn3)C(C(=O)NC3CCCCC3)c3cccs3)cc2)C1 (centres undefined) | -3.46%
12 | c1cncc(-c2nnc3n2C2(CCCCC2)Cc2ccccc2-3)c1 | -1.12%
13 | Cc1ccc(OCCCC(=O)NC(C)c2ccccc2)c(C)c1 (centres undefined) | 6.31%
14 | O=c1[nH]c(CN2CCOCC2)nc2cc(Cl)ccc12 | 13% (active)
15 | CCN(Cc1ccccc1)C(=O)CN1C(=S)NC(C)(C)CC1C (centres undefined) | -3.52%
16 | O=C(CN1CCOCC1)Nc1ccc(NC(=O)CN2CCOCC2)c(Cl)c1 | -4.13%
17 | O=C(NCc1ccc(Cl)cc1)c1cc(=O)nc2sc(-c3ccccc3)nn12 | -4.5%
18 | COc1ccccc1NC(=O)CCN1CCN(c2ccc(Cl)cc2)CC1 | -0.528%
19 | CN(c1ccccc1)S(=O)(=O)c1ccc(NC(=O)COc2ccccc2)cc1 | -1.66%
20 | CCCCOC(=O)c1ccc(NC(c2ccc(C)cc2)P(=O)(OC)OC)cc1 (centres undefined) | -2.29%
21 | O=[N+]([O-])c1ccccc1Nc1ccc(O)cc1 | -1.56%
22 | CC1CCCC(C)N1C(=O)CSc1nnnn1C1CCCC1 (centres undefined) | 25.7% (active)
23 | COc1ccccc1CNS(=O)(=O)c1c(C)[nH]c(C)c1C(=O)N1CCCCC1 | 11%
24 | C=C(C)CSc1nnc(-c2ccc(C)cc2)n1N | 37.8% (active)

Row | SMILES | max response
25 | O=C(COc1cccc(Cl)c1)NCc1ccccc1 | 7.99%
26 | CSc1nsc(SCC(=O)Nc2cc(C(=O)O)ccc2C)n1 | 1.8%
27 | Cc1nc(N2CCOCC2)sc1C(=O)NN | -3.93%
28 | O=C(c1c(F)cccc1Cl)N1CCN(c2ccccn2)CC1 | -8.36%
29 | C/C(=N\Nc1ncc(Cl)cc1Cl)c1ccc(S(=O)(=O)NCc2ccco2)cc1 | 113% (active)
30 | CC(=O)C1=C(O)C(=O)N(c2cccnc2)C1c1ccc([N+](=O)[O-])cc1 (centres undefined) | -2.81%
31 | C=CCOc1nc2c(c(=O)n(C)c(=O)n2C)n1Cc1ccc(Cl)cc1Cl | -2.08%
32 | CN(C)CCOC1c2ccccc2-c2ccccc21 | 0.251%
33 | Cc1ccc(CNC(=O)CCN2C(=O)[C@@H]3Cc4ccccc4CN3C2=O)cc1 | 4.73%
34 | CCOC(=O)CNc1nc(Cl)nc(Nc2ccc(OC)cc2OC)n1 | -3.67%
35 | COC(=O)c1ccc(/C=N/NC(=O)C(=O)N2CCCCCC2)cc1 | -2.86%
36 | COc1cc(OC)cc(C(=O)Nc2ncc3c(n2)CC(C)(C)CC3=O)c1 | 9.17%
37 | C#CCOc1ccccc1/C=C1/C(=O)ON=C1C | 7.98%
38 | CCOC(=O)/C(N=Nc1cc(C(=O)O)cc(C(=O)O)c1)=C(\O)CCl | -1.38%
39 | COC(=O)Cc1csc(/N=C/c2c(O)n(-c3cccc(C(F)(F)F)c3)c(=O)c3ccccc23)n1 | -0.585%
40 | CC(C)CC(=O)Nc1nnc(S(=O)(=O)N(C)c2ccc(Cl)cc2)s1 | -2.39%
41 | c1ccc2c(-c3nn4nnnc4c4ccccc34)cccc2c1 | 8.28%
42 | Cc1cc(C(C)(C)C)n2nc(C)c(-c3ccccc3)c2n1 | -2.81%
43 | CCC(CC)c1nnc(NC(=O)C2CCN(C(=O)c3ccco3)CC2)s1 | -2.36%
44 | Cn1c(CNC(=O)c2ccccc2F)nnc1SCc1ccc(F)cc1 | 6.96%
45 | O=C(NCc1ccccc1Cl)c1ccc2c(=O)n(CC3CCCO3)c(=S)[nH]c2c1 (centres undefined) | -1.12%
46 | CC1=CCC2C(=O)N(c3cccc(C(=O)NC(C)c4ccccc4)c3)C(=O)C2C1 (centres undefined) | -2.5%
47 | COc1ccccc1OCCNC(=O)c1cc([N+](=O)[O-])cc([N+](=O)[O-])c1 | 6.58%
48 | Cc1ccc2c(=O)cc(C(=O)NCCc3ccc(S(N)(=O)=O)cc3)oc2c1C | -2.03%

Row | SMILES | max response
49 | CCOc1ccc(S(=O)(=O)NCCSc2ccccc2)cc1 | -2.61%
50 | NS(=O)(=O)c1cccc(NC(=O)COC(=O)/C=C/c2ccco2)c1 | 0.371%
51 | CCOC(=O)c1cccc(NS(=O)(=O)c2c(C(=O)N3CCCCCC3)c(C)n(C)c2C)c1 | 1.94%
52 | O=C(CNC(=O)c1cc2c(s1)CCC2)Nc1ccccc1Br | 28.4% (active)
53 | C/C=C(/C)C(=O)O[C@@H]1c2cc3c(c4c2[C@@]2(CO4)C(=O)C(OC)=C(OC)C=C2C[C@@H](C)[C@H]1C)OCO3 | -1.03%
54 | COc1ccc(-c2[nH]ncc2CN(C)Cc2cc(C)[nH]n2)c(F)c1 | 7.91%
55 | CC(=O)C1C(c2ccc(Cl)cc2)NC(=O)NC1(O)C(F)(F)F (centres undefined) | -2.92%
56 | CCCNC(=O)c1ccc(Cl)c(Cl)c1 | -2.92%
57 | O=S(=O)(c1ccc(Br)cc1)N1CCC(c2nc3ccccc3[nH]2)CC1 | -3.07%
58 | Cc1cccc(C(=O)Nc2nnc(Cc3c[nH]c4ccccc34)s2)c1 | 3.09%
59 | COCCCNC(=O)Cn1cc(C(=O)C2CC2)c2ccccc21 | -2.09%
60 | CC(=O)N1c2ccc(S(=O)(=O)NCCC(=O)N(C)C3CCCCC3)cc2CC1C (centres undefined) | 10.2%
61 | C=CCn1c(SCc2ccc(Cl)c(Cl)c2)nnc1C(CO)NC(=O)c1ccc(OC)cc1 (centres undefined) | 3.34%
62 | CCC(Oc1ccccc1C)C(=O)Nc1ccc(S(=O)(=O)Nc2cc(C)on2)cc1 (centres undefined) | -7.98%
63 | C=CCC1(C#N)C(=S)NC(C)=C(C(=O)OCC)C1c1ccccc1 (centres undefined) | -1.77%
64 | CN(CC1CCCO1)S(=O)(=O)c1ccc(C(=O)Nc2ccc([N+](=O)[O-])cc2)cc1 (centres undefined) | -2.48%
65 | O=c1c2cc(-c3ccccc3)sc2nc2n1N=C(c1cccs1)CS2 | 57% (active)
66 | CC(C)C(=O)Nc1c2c(nn1-c1ccccc1)CSC2 | -1.75%
67 | Cc1nn2c(NCCN(C)C)c3c(nc2c1-c1ccccc1)CCC3 | -2.49%
68 | Cc1cc(C(=O)OCC(=O)N2c3ccccc3NC(=O)C2(C)C)c(C)n1-c1ccccc1 | -2.79%
69 | O=C(NNc1ccccn1)c1ccc(Cl)nc1 | 2.34%
70 | O=C(Nc1ccnn1C1CCN(Cc2cccc(OCCO)c2)CC1)C1CCCC1 | -3.51%
71 | O=C(CCC(=O)Nc1ccccc1)N/N=C/c1ccccc1F | 25.1% (active)
72 | Cc1cc(NC(=O)CSc2nc(=O)cc(N)n2-c2ccc(F)cc2)no1 | -1.93%

Row | SMILES | max response
73 | CCOc1cc(CN2CCN(C(=O)CC(C)C)CC2)ccc1OC | -2.09%
74 | NC(=O)COc1ccc2c3c(c(=O)oc2c1)CCCCC3 | 12.8% (active)
75 | Cc1cc(C=O)c(C)n1-c1ccc(NC2CCCCC2)c([N+](=O)[O-])c1 | 6.55%
76 | Cc1ccccc1NC(=O)CCNS(=O)(=O)c1ccc2[nH]c(=O)oc2c1 | -2.26%
77 | CCC(=O)Nc1ccc2nn(-c3ccc(F)cc3)nc2c1 | 48.7% (active)
78 | NC(=O)CN1CCCC1c1ccc2c(c1)OCCO2 (centres undefined) | 10.4%
79 | COC(=O)c1nc2n(n1)C(c1ccc([N+](=O)[O-])cc1)C(C(=O)Nc1ccc(Cl)cc1)=C(C)N2 (centres undefined) | -2.4%
80 | Cc1ccc(S(=O)(=O)N2CCN(C(=O)COC(=O)c3c(C)noc3C)CC2)c(C)c1 | -2.98%
81 | c1ccc(CSc2nnc(-c3ccco3)c(-c3ccco3)n2)cc1 | 5.66%
82 | O=C(O)CC1=C(Nc2ccccc2)C(=O)N(c2ccccc2)C1c1ccc(Cl)cc1 (centres undefined) | 38.1% (active)
83 | CC(C)c1nc(CNC(=O)CC2C(=O)NCCN2Cc2cccc(F)c2F)cs1 (centres undefined) | -2.45%
84 | CC(C)C(NC(=O)c1ccc(Cl)cc1)C(=O)O (centres undefined) | -2.96%
85 | COc1ccc(CC(=O)Nc2sc(Cc3ccccc3)c(C)c2C(N)=O)cc1 | -4.58%
86 | Cc1nc2ccc(N3CCN(C)CC3)cc2nc1C | 40.7% (active)
87 | Cc1cccn2c(=O)c(C=O)c(Nc3ccc(S(N)(=O)=O)cc3)nc12 | -2.14%
88 | COc1cccc(N(CC(=O)NC2CCCC2)C(=O)CCCC(=O)Nc2ccccn2)c1 | -1.64%
89 | O=C(NCc1cccs1)c1ccc(Br)o1 | 6.23%
90 | Cc1ccc(F)cc1NC(=O)N1CCCN(c2ccc(C(F)(F)F)cn2)CC1 | -0.488%
91 | O=C(Nc1ccc(O)cc1)c1ccc(NC(=O)c2ccco2)cc1 | 31.9% (active)
92 | COCCNC(=S)N/N=C/c1c(C)[nH]c2ccccc12 | 8.43%
93 | O=C(c1cc(-c2cccc(O)c2)on1)N1CCc2ccccc2C1 | 7.88%
94 | Cc1ccc2oc(C(=O)N3CCN(C)C[C@@H]3C(C)C)c(C)c2c1 | 22.3% (active)
